High-throughput results deposited in PubChem by several laboratories.
An excerpt weighted towards active compounds, which were near 4.7% of everything screened.
HSF-1 act = increases HSF-1 driven luciferase reporter signal; NIH3T3-HGL HSF-1 luciferase reporter, MG132, 8 h; 100% = twice DMSO control signal; activation, % at 9 µM; hit rate 1.7% among 300,000; AID 504408;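 active = mean replicate activation of at least 50% with a set share of replicates each reaching 50%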
TWEAK-Fn14 inh = inhibitors of TWEAK-Fn14 interaction signaling; TWEAK-stimulated Fn14 reporter cells, luciferase luminescence, 8 h; AID 1159606; inhibition, % at 10 µM; hit rate 2% among 360,000; in the data active = inhibition above about 50%
HSP90 refold inh = HSP90 refolding inhibition in rabbit reticulocyte lysate; AID 1789; inhibition, % at 5.6 µM; luciferase refolding luminescence, 3 h; hit rate 0.91% among 290,000;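 active = inhibition above the screen-wide mean plus 3 SD, computed separately per campaign, cut at about 16% in these data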;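 also: inhibitors lower the luminescence because luciferase stays unfolded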
TROY signal inh = blocks TROY-dependent signaling in reporter cells; Q293 LMP1-TROYcd NF-kB luciferase reporter, 4 h; inhibition, % at 10 µM; hit rate 0.98% among 360,000;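 active = compounds whose plate-normalised and pattern-corrected inhibition of the luciferase reporter signal at the single screening dose is 50% or more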
EBV LMP1 NFkB = inhibitors of Epstein-Barr LMP1-induced NF-kappaB reporter; LMP1-induced NF-kappaB luciferase reporter cells, luminescence; inhibition, % at 12.5 µM; hit rate 0.69% among 350,000; in the data active = inhibition above about 41%
HSF1 inh = HSF1 inhibition. hit rate 0.77% among 300,000. AID 2098. NIH3T3-HGL HSE-luciferase, MG132-induced, luminescence 8 h; stronger effect = lower value. activity change, negative = inhibition, % at 7.5 µM (by protocol);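 active = more than half of replicate wells show activity change below -50%, luminescence cut by over half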;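 also: luciferase reports HSF-1 transcriptional activity via heat shock element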
Of the large screens only hits and unclear results are named; the others gave an inactive call.

CCOc1ccc(Br)cc1C1C(C(=O)OC)=C(N)Oc2cc(N(C)C)ccc21 (stereo not given)	TWEAK-Fn14 inh 53
CCC(C)NC(=O)c1ccc(N2CC3CC(C2)c2cccc(=O)n2C3)c(NC(=O)c2c(F)cccc2F)c1 (stereo not given)	none (no result: HSF-1 act, HSP90 refold inh, HSF1 inh)
O=C(Cn1ncc(Cl)c(Cl)c1=O)c1ccc(Cl)cc1	HSF-1 act 56.1, TWEAK-Fn14 inh 83.5
COc1ccc2nc(Nc3ccccc3)sc2c1	HSF-1 act 68
Cc1ccc(CC2SC(N=C(N)N)=NC2=O)cc1 (stereo not given)	HSF-1 act 81.2
O=C(CCCn1c(=S)[nH]c2ccccc2c1=O)N1CCN(c2cccc(Cl)c2)CC1	TWEAK-Fn14 inh 51.5, TROY signal inh 52.3
N=C1c2ccccc2CN1NC(=O)COc1ccc(Cl)cc1	none
CC(=O)Nc1nc(-c2ccc3c(c2)OCO3)cs1	none
COc1ccccc1N1CCN(S(=O)(=O)CCNC(=O)C(C)Oc2ccccc2)CC1 (stereo not given)	none (no result: HSF-1 act, HSP90 refold inh, HSF1 inh)
COCCN(C(=O)COC(=O)c1ccc2c(c1)OCO2)c1c(N)n(Cc2ccccc2)c(=O)[nH]c1=O	none (no result: HSF-1 act, HSP90 refold inh, HSF1 inh)
CCCCCC(=O)Nc1nc(C)c(-c2csc(Nc3cc(Cl)ccc3C)n2)s1	none
CCCCNC(=S)Nc1ccc(OC)nc1	HSF-1 act 65
COc1ccccc1C(=O)CSc1nnc(-c2ccco2)o1	HSF-1 act 69
Cn1c(CC(=O)Nc2ccccc2Cl)nnc1SCC(=O)NC1=NCCS1	none
CC(CCC(=O)O)C1CCC2C3CCC4C[C@H](O)CCC4(C)C3CC(=O)C12C (stereo not given in full)	none
CCc1n[nH]c(=S)n1/N=C/c1ccc(N(C)c2ccccc2)cc1	EBV LMP1 NFkB 76
CCOC(=O)[C@]12CCCC=C1N(Cc1ccc3c(c1)OCO3)C(=O)[C@H](CC(=O)NCC13CC4CC(CC(C4)C1)C3)C2	none (no result: HSF-1 act, HSP90 refold inh, EBV LMP1 NFkB, HSF1 inh)
CCOC(=O)C1(C)CCCN(C(=O)c2cccc(OC(F)(F)F)c2)C1 (stereo not given)	none (no result: HSF-1 act, HSP90 refold inh, EBV LMP1 NFkB, HSF1 inh)
N#Cc1c(N)nc(SCC(=O)C23CC4CC(CC(C4)C2)C3)c(C#N)c1-c1ccc(Cl)cc1	none
COC(=O)c1c(N2C(=O)[C@H]3[C@@H](C2=O)[C@]2(C(=O)Nc4c(C)cccc42)N2CCC[C@@H]32)sc(C)c1C	HSF1 inh -73.8
COc1ccccc1C=C1CCc2ccccc2C1=O	TWEAK-Fn14 inh 71.5 (no result: HSF-1 act, HSP90 refold inh, EBV LMP1 NFkB, HSF1 inh)
COc1ccc(C2=CC(=O)CC(c3ccc(F)cc3)C2)cn1 (stereo not given)	HSF-1 act 61 (no result: HSP90 refold inh)
COC(=O)c1ccc(NC(=O)c2cc3sccc3n2C)cc1	TWEAK-Fn14 inh 56
Cn1c(NCc2ccccc2F)nc2cc(-c3cccc(C(F)(F)F)c3)sc2c1=O	none (no result: HSF-1 act, HSP90 refold inh, EBV LMP1 NFkB, HSF1 inh)
CCCCc1n[nH]c2c1/C(=N/OCC)CC(C)(C)C2	HSF1 inh -74
COc1cccc(C2c3cc4c(cc3OC(NNC(N)=O)C2C)OCO4)c1O (stereo not given)	none (no result: HSF-1 act, HSP90 refold inh, HSF1 inh)
Cc1ccc(CN2CCN(C(=O)/C=C/[C@H]3O[C@@H](n4cc(C)c(=O)[nH]c4=O)C[C@@H]3O)CC2)cc1	none (no result: HSF-1 act, HSP90 refold inh, EBV LMP1 NFkB, HSF1 inh)
O=c1c(Cc2ccccc2)c(O)c2cccc3c4c(n1c23)CCCC4	TROY signal inh 54
CSCCC(NS(=O)(=O)Cc1ccccc1)C(=O)NNc1ccccc1 (stereo not given)	none (no result: HSF-1 act, HSP90 refold inh, EBV LMP1 NFkB, HSF1 inh)
O=C(/C=C/Nc1ccc(Br)cc1F)c1ccco1	TWEAK-Fn14 inh 63.3
CCOC(=O)N1CCN(C(=O)CN2C(=O)COc3ccc(C(C)(C)C)cc32)CC1	none
CNc1cnc(-c2ccc(F)c(F)c2F)cn1	none (no result: HSF-1 act, HSP90 refold inh, EBV LMP1 NFkB, HSF1 inh)
Cc1ccc(NC(=O)c2ccc([N+](=O)[O-])o2)cc1S(=O)(=O)N1CCOCC1	HSF-1 act 74.8
COc1ccc(NC(=S)NCc2cccs2)cc1	EBV LMP1 NFkB 57
Cc1ccc(Cn2cc(CN(C)C3CN(Cc4cn(Cc5ccc(C)cc5)nn4)S(=O)(=O)C3)nn2)cc1 (stereo not given)	none (no result: HSF-1 act, HSP90 refold inh, EBV LMP1 NFkB, HSF1 inh)
O=C(Nc1cccc2ccccc12)NC1CCCCC1	none
Cc1cc(C)cc(C(O)c2ncc(-c3ccccc3F)[nH]2)c1 (stereo not given)	none (no result: HSF-1 act, HSP90 refold inh, EBV LMP1 NFkB, HSF1 inh)
COCCn1c(=S)[nH]c2cc(C(=O)NC3CCCC(C)C3C)ccc2c1=O (stereo not given)	none (no result: HSF-1 act, HSP90 refold inh, HSF1 inh)
COc1ccc(S(=O)(=O)NCC(c2cccnc2)N2CCN(c3ccc(F)cc3)CC2)cc1C (stereo not given)	EBV LMP1 NFkB 82
COc1ccccc1NC1=C(Cl)C(=O)N(C2CCCCC2)C1=O	HSF1 inh -85
